A short description of assay [1]: qHTS assay for measurement of the activity of small molecule inhibitors on Zika virus induced Caspase-3 activity in human iPSC derived neural progenitor cells (hNPCs) (AID 1224857). Further: nearly all actives have a fitted effect of over 65% in size. Further: potency means the concentration at half of the fitted maximal effect. An outline of the steps: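 Caspase-3/7 induction by a 6-hour ZIKV infection was quantified with a luminescent Caspase-Glo 3/7 reagent incubated 30 minutes at room temperature. Compounds were preincubated with hNPCs for 1 hour; inhibition was calculated against uninfected and infected control wells.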
Background: In qHTS, concentration-response curves come from the screen itself.

Assay [2] is described as follows: qHTS assay for measurement of the activity of small molecule inhibitors on Zika virus induced Caspase-3 activity in human astrocytoma cells (AID 1224859). An outline of the steps:
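In SNB-19 cells plated at 250 cells/well and grown 16-20 h, compounds were applied 1 h before ZIKV (2 FFU/cell). Six hours later caspase-3/7 luminescence was recorded.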

Assay [3] can be described thus: qHTS Screen of the MIPE 4.0 Collection Against Ewings Sarcoma (EW8) (AID 1259255). Further: nearly all actives have a fitted effect of over 35% in size. Further: potency means the concentration at half of the fitted maximal effect. An outline of the steps:
(§1)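 Cells plated in serum-containing RPMI (5% FBS) and treated with compound dilutions for 48 h. Readout luminescent viability; normalization relied on vehicle (no inhibition) and media-only columns (full inhibition).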

Assay [4] can be described thus: qHTS assay to identify small molecule inhibitors of chordoma cells - UCH-1 (AID 1259355). Further: nearly all actives have a fitted effect of over 55% in size. An outline of the steps:
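800 cells/well, overnight attach; compounds pinned at 15 concs, then auranofin/camptothecin/doxorubicin/rubitecan/topotecan combo added; 48hr 37 C, 5% CO2; CellTiter-Glo, 30min RT, luminescence.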

A short description of assay [5]: qHTS assay to identify small molecule inhibitors of chordoma cells - UCH-2 (AID 1259356). Further: series mostly up to about 46 µM.
A short description of assay [6]: P-glycoprotein substrates identified in KB-8-5-11 adenocarcinoma cell line, qHTS therapeutic library screen (AID 1346987). Further: nearly all actives have a fitted effect of over 65% in size. Further: potency means the concentration at half of the fitted maximal effect. An outline of the steps:
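Human cervical adenocarcinoma KB-8-5-11 cells, selected in colchicine to over-express P-gp and assayed without it, were exposed for 72 h to titrated compounds. An ATP-based luminescent viability signal gave AC50.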

The nature of assay [7]: NS1 protein of Zika virus - qHTS assay to identify small molecule inhibitors in human HEK 293 cells (AID 1347053). Further: nearly all actives have a fitted effect of over 55% in size. Further: potency means the concentration at half of the fitted maximal effect. An outline of the steps:
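Read-out is a two-antibody TR-FRET for ZIKV NS1, normalized between uninfected cells and infected cells. Compound added 1 h before MR766 infection at MOI 0.5; human HEK 293 cells incubated 24 h, 37 C.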

A short description of assay [8]: qHTS Screen of the MIPE 4.0 Collection Against Ewings Sarcoma (RDES) (AID 1259252). Further: nearly all actives have a fitted effect of over 35% in size. Further: potency means the concentration at half of the fitted maximal effect. An outline of the steps:
as §1

The nature of assay [9]: qHTS Screen of the MIPE 4.0 Collection Against Ewings Sarcoma (TC32) (AID 1259256). Further: nearly all actives have a fitted effect of over 45% in size. Further: potency means the concentration at half of the fitted maximal effect. An outline of the steps:
as §1

The nature of assay [10]: qHTS Screen of the MIPE 4.0 Collection Against Ewings Sarcoma (TC71) (AID 1259253). Further: nearly all actives have a fitted effect of over 40% in size. Further: potency means the concentration at half of the fitted maximal effect. A digest of the protocol: as §1
The target of assay [11] is Atrial natriuretic peptide receptor 1 (Homo sapiens) (UniProt P16066). Kind of assay: Natriuretic polypeptide receptor (hNpr1) antagonism - Pilot screen (AID 1347049; calls by dose curve;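 further: HEK293 cells with hNpr1 and GloSensor cGMP luciferase stimulated by 0.1 nM hNppA; agonist-evoked cGMP luminescence read 20 min after hNppA addition; series mostly up to about 58 µM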). An outline of the steps:
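Receptor antagonism read as cGMP-dependent luminescence in hNpr1/pGS-40F HEK293 cells: pre-read after 30 min compound exposure, post-read 20 min after hNppA agonist at 0.1 nM final, all at room temperature, protected from light; A-71915 titration as control.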

The target in assay [12] is Tyrosine-protein phosphatase non-receptor type substrate 1 (Homo sapiens) + Leukocyte surface antigen CD47 (Homo sapiens) (UniProt P78324+Q08722). In words: CD47-SIRPalpha protein protein interaction - LANCE assay qHTS validation (AID 1347057; active means well fitted curve in the direction sought with a large enough effect in the signal ratio, with a control signal flat, not every such curve was filed as active; the % refers to the signal ratio; further: series mostly up to about 38 µM). An outline of the steps:
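Inhibition of soluble CD47/SIRPalpha ectodomain association by titrated compounds, measured as 665/615 nm time-resolved FRET ratio after sequential 30 min room-temperature incubations.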
(In TR-FRET formats the signal depends on donor and acceptor labels being close together.)

Assay [13] is described as follows: Identifying Small Molecule Inhibitors of Pancreatic Cancer Stem Cells (Panc1, Adherent) (AID 1259362). Further: potency means the concentration at half of the fitted maximal effect. To be noted: Potency: viability. A digest of the protocol:
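Viability is scored by CellTiter-Glo luminescence 48 h after dosing, expressed as percent activity against vehicle and no-cell references. Spheroid formats rely on cells cultured 14 days in stem cell media beforehand.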

A short description of assay [14]: P-glycoprotein substrates identified in KB-3-1 adenocarcinoma cell line, qHTS therapeutic library screen (AID 1346986). Further: nearly all actives have a fitted effect of over 60% in size.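 Further: potency means the concentration at half of the fitted maximal effect; potency is for cytotoxicity meaning loss of cell viability.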 An outline of the steps:
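Dose-response cytotoxicity, KB-3-1 vs P-gp-high KB-8-5-11, no colchicine in assay medium. Read: CellTiter-Glo at 72 h.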

The structures appear in SMILES notation. Values joined by “and” are separate entries in the source; they are usually repeats but may differ in a detail not shown here. Equal entries are not always repeated. Inconclusive results are not listed. Where a structure was tested more than once in an assay, its records may differ in their call. Active and inactive are the calls of the source. Unless noted, the call rests on the fitted dose curve; in most records, active means well fitted curve in the direction sought with a large enough effect; inconclusive means small, poorly fitted or top-dose-only effect, or another doubt; inactive means no such curve, though single readings can be large; an effect the other way counts as inactive or inconclusive.

Atrial natriuretic peptide receptor 1 (Homo sapiens), sequence (P16066 whole entry, looked up): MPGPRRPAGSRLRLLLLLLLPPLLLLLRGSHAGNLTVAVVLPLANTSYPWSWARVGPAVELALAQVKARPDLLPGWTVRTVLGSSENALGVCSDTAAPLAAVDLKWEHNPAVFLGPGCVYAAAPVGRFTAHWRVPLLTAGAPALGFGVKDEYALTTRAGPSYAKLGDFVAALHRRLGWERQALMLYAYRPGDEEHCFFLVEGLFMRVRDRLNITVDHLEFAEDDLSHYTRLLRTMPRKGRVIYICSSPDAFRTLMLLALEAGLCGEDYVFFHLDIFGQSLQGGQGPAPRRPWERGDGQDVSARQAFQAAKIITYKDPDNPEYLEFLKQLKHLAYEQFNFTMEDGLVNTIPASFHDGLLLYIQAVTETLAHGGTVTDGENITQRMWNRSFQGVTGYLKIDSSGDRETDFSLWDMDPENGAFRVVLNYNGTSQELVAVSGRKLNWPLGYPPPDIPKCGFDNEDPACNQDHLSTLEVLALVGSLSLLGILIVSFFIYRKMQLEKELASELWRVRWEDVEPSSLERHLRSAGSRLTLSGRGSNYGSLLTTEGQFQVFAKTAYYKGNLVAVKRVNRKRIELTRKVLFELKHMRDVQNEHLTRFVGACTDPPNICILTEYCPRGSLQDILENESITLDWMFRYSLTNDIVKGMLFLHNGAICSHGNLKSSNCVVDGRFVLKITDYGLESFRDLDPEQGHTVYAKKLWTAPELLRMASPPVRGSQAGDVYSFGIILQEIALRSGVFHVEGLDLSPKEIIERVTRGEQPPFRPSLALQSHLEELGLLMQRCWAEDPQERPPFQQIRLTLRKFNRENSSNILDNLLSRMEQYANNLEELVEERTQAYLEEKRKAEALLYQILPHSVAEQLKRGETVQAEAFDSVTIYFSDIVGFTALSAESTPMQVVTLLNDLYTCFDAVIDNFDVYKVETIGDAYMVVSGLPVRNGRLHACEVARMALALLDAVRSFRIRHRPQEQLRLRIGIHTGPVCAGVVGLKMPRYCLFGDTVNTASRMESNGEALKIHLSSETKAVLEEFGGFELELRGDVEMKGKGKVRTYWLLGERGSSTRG
Tyrosine-protein phosphatase non-receptor type substrate 1 (Homo sapiens) + Leukocyte surface antigen CD47 (Homo sapiens), sequence (P78324 whole entry, looked up, the tested form may be a part): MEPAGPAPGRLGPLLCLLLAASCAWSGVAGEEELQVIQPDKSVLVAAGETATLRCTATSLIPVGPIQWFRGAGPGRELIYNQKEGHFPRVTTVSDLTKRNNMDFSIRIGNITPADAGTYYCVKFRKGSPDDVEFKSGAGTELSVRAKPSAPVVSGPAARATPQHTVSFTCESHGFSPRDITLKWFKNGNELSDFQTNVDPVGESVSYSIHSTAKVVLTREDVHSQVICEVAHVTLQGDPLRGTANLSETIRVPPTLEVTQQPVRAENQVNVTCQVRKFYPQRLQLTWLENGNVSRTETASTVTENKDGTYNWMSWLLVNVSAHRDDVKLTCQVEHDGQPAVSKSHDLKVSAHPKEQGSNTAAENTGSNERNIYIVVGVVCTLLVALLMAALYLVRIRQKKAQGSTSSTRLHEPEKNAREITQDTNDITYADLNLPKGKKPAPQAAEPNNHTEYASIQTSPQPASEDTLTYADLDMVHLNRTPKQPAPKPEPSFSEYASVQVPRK
Tyrosine-protein phosphatase non-receptor type substrate 1 (Homo sapiens) + Leukocyte surface antigen CD47 (Homo sapiens), sequence (Q08722 whole entry, looked up, the tested form may be a part): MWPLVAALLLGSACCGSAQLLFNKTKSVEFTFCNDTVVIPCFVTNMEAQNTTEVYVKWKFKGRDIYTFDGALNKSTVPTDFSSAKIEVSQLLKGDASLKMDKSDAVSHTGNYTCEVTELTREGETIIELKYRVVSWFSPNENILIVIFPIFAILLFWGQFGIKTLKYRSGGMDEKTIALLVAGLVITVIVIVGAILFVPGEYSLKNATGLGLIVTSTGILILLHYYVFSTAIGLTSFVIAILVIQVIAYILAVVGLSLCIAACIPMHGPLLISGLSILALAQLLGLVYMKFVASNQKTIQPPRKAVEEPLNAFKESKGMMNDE

Turning to `Cc1ncc([N+](=O)[O-])n1CC(C)O` (centres undefined), the Potency entry in assay [1], in assay [2], in assay [3], in assay [4], in [5] and in assay [6] was “inactive” throughout. Further, the Potency result in assay [7] was “inactive”.

Regarding `c1ccc2[nH]c(-c3cscn3)nc2c1`, in assay [1], the Potency was 16.6 µM (active). For the same compound, the Potency entry in [8], in [3], in [9], in assay [4], in assay [5] and in [6] was “inactive” throughout. The Potency result in [7] is “inactive”.

On to `Cc1cccc(CN2CCN(C(c3ccccc3)c3ccc(Cl)cc3)CC2)c1` (centres undefined), for which the Potency entry in assay [1], in [2], in [4], in [5] and in assay [7] was “inactive” throughout. Besides, the Potency in assay [8] is 20.9 µM (active); in [9] it was 13.2 µM (active).

For the compound `O=c1c(O)c(-c2ccc(O)cc2O)oc2cc(O)cc(O)c12`, the Potency entry in [1], in assay [8], in assay [10], in [9], in [11] and in [7] was “inactive” in each case.

For `C[C@H](Cc1ccc(O)c(O)c1)[C@@H](C)Cc1ccc(O)c(O)c1`, the Potency result in [1] was “inactive and 26.4 µM (active)”; in assay [3], 16.6 µM (active); in [9] it was 13.2 µM (active). Moreover, the Potency entry in assay [2], in assay [5], in assay [6] and in assay [11] was “inactive” in each case. Moreover, the result in assay [12] was inactive.

Regarding `Cc1nc(Nc2ncc(C(=O)Nc3c(C)cccc3Cl)s2)cc(N2CCN(CCO)CC2)n1`, the Potency entry in assay [1], in assay [6] and in [7] was “inactive” throughout. Besides, the Potency in [3] and in assay [13] was 20.9 µM (active) in each case.

Turning to `O=c1ccc2ccc(O)c(O)c2o1`, the Potency entry in [1], in assay [2], in assay [14], in assay [6] and in assay [11] was “inactive” in each case. In [9], the Potency was 13.2 µM (active). Moreover, in assay [12], the outcome was inactive.

For `CCCCCCCCCCCCCCCCCCCCCCO`, the Potency entry in assay [1], in assay [2], in assay [8], in assay [3], in assay [9] and in assay [4] was “inactive” in each case. Besides, the Potency entry in [5], in [6] and in assay [7] was “inactive” each time.

Turning to `O=C(NCCO[N+](=O)[O-])c1cccnc1`, the Potency result in [1], in assay [2], in assay [3], in assay [4], in assay [5] and in assay [14] was “inactive” each time. In [7], the Potency entry is “inactive”.

Consider `CN(c1nccc(=O)[nH]1)C1CCN(c2nc3ccccc3n2Cc2ccc(F)cc2)CC1`, for which the Potency result in assay [1], in assay [4], in assay [5], in assay [14] and in assay [7] was “inactive” each time. Further, the Potency in assay [8] is 13.2 µM (active).

As to `Nc1ccc(S(N)(=O)=O)cc1`, the Potency result in assay [1], in [2], in [8], in assay [3], in [9] and in [4] was “inactive” throughout. Also, the Potency result in assay [5] and in assay [6] was “inactive” each time.

Turning to `NCCCCNCCCN`, the Potency result in assay [1], in [2], in assay [8], in assay [9], in assay [6] and in [11] was “inactive” in each case. Moreover, the Potency result in assay [7] was “inactive”. Further, the result in assay [12] was inactive.

In the case of `Cc1cc2cc3c(C)cc(=O)oc3c(C)c2o1`, the Potency result in [1], in assay [2], in [4], in assay [5], in [14] and in assay [6] was “inactive” throughout. In addition, the Potency entry in [7] is “inactive”. In addition, the figures for the Potency in assay [8] and in [9] were 7.43 µM (active) and 16.6 µM (active), respectively.

As for `CC(=O)O[C@H]1C(=O)[C@@]2(C)C([C@H](OC(=O)c3ccccc3)[C@]3(O)C[C@H](OC(=O)[C@H](O)[C@@H](NC(=O)c4ccccc4)c4ccccc4)C(C)=C1C3(C)C)[C@]1(OC(C)=O)CO[C@@H]1C[C@@H]2O` (some centres undefined), the Potency entry in [1], in [2], in [8], in [3] and in assay [9] was “inactive” each time. Moreover, the Potency in assay [6] was 209 nM (active) and 1.01 µM (active).

For the compound `N=C(N)c1ccc2cc(OC(=O)c3ccc(N=C(N)N)cc3)ccc2c1`, the Potency result in [1], in [2], in assay [8], in assay [3], in assay [9] and in assay [4] was “inactive” in each case. For the same compound, the Potency result in assay [5], in assay [6] and in [7] was “inactive” in each case.

For `Cc1cc(C2CCCCC2)n(O)c(=O)c1`, the Potency result in assay [1], in assay [2] and in [4] was “inactive” in each case. For the same compound, the Potency in [10] was 5.26 µM (active); in assay [3] it was 14.8 µM (active); in assay [9] it was 2.64 µM (active); in assay [14], 6.51 µM (active); in assay [6], 5.8 µM (active); in assay [7], “inactive and 6.62 µM (active)”.

For `Cc1cc(Cl)ccc1OCCCC(=O)NO`, the Potency result in assay [1], in assay [14] and in assay [7] was “inactive” throughout. Also, the Potency in assay [8] is 0.743 µM (active); in assay [3] it was 1.05 µM (active); in assay [9], 11.8 µM (active). The outcome in [12] was inactive.

Turning to `NC(=NCc1ccccc1)NC(=O)c1nc(Cl)c(N)nc1N`, the Potency result in assay [1], in assay [2], in assay [6] and in assay [11] was “inactive” in each case. Also, the Potency in assay [8] was 16.6 µM (active). The outcome in assay [12] was inactive.

Consider `COC(=O)C1=C(C)NC(C)=C(C(=O)OC(C)C)C1c1cccc2nonc12` (centres undefined), for which the Potency result in [1], in assay [4], in [5], in [6] and in [7] was “inactive” throughout. Also, the Potency is 23.5 µM (active) in [8] and 26.4 µM (active) in assay [10].

Values taken from PubChem BioAssay (NCATS).
